# In PubChem BioAssay (NCATS):
# Records with an inconclusive call do not appear. Entries that show only a call come without a potency. Unmarked numbers belong to inactive results. Activity calls are given as the source filed them. Calls come from the whole dose curve; as a rule, active = well fitted curve in the direction sought with a large enough effect; inconclusive = small, poorly fitted or top-dose-only effect, or another doubt; inactive = no such curve, though single readings can be large; an effect the other way counts as inactive or inconclusive. Where a SMILES comes first, the peptide text is derived from it. [ ]: non-standard residue; d: D form. ξ: configuration not given here. ξTyr(βOH) = NC(C(=O)O)C(O)c1ccc(O)cc1
# Key:
# NIH3T3 = experiment: qHTS assay to identify novel small-molecules to repurpose for Merkel cell carcinoma treatment (AID 1296009); settings: MCC and control cell lines, CellTiter-Glo viability, 72 h; at 44.8 µM (top of the series) unless noted; note: nearly all actives have a fitted effect of over 60% in size
# Procedure, shortened: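 Viability readout: ATP luminescence (CellTiter-Glo) after 72 hr drug exposure at 37 degree celsius. Dose-response format was 8 points for NPC and 11 points for MIPE; data normalized to in-plate controls.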
# C33A = experiment: Primary qHTS to identify gynecologic anti-cancer compounds using libraries of approved drugs and bioactive compounds (AID 1345084); settings: Gynecologic cancer cell panel viability, ATPlite luminescence, 48 h; series mostly up to 57.5 µM; note: nearly all actives have a fitted effect of over 55% in size; note: potency is the fitted concentration of half-maximal effect
# Procedure, shortened: (§1)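 Cells, 1,000 per well, plated 16 h, then exposed 48 h at 37 C to compounds. Viability by ATPlite luminescence after 15 min at room temperature.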
# CAOV3 = experiment: as above; settings: Gynecologic cancer cell panel viability, ATPlite luminescence, 48 h; series mostly up to 57.5 µM
# Procedure, shortened: as §1
# CASKI = experiment: as above; settings: Gynecologic cancer cell panel viability, ATPlite luminescence, 48 h; series mostly up to 57.5 µM
# Procedure, shortened: as §1
# Es-2 = experiment: as above; settings: Gynecologic cancer cell panel viability, ATPlite luminescence, 48 h; series mostly up to 57.5 µM
# Procedure, shortened: as §1
# HeLa = experiment: as above; settings: Gynecologic cancer cell panel viability, ATPlite luminescence, 48 h; series mostly up to 57.5 µM
# Procedure, shortened: as §1
# Hek293T = experiment: as above; settings: Gynecologic cancer cell panel viability, ATPlite luminescence, 48 h, control line for the selectivity index; series mostly up to 57.5 µM
# Procedure, shortened: as §1
# JEG-3 = experiment: as above; settings: Gynecologic cancer cell panel viability, ATPlite luminescence, 48 h; series mostly up to 57.5 µM
# Procedure, shortened: as §1
# OV90 = experiment: as above; settings: Gynecologic cancer cell panel viability, ATPlite luminescence, 48 h; series mostly up to 57.5 µM
# Procedure, shortened: as §1
# PA-1 = experiment: as above; settings: Gynecologic cancer cell panel viability, ATPlite luminescence, 48 h; series mostly up to 57.5 µM
# Procedure, shortened: as §1
# Tov-21-G = experiment: as above; settings: Gynecologic cancer cell panel viability, ATPlite luminescence, 48 h; series mostly up to 57.5 µM
# Procedure, shortened: as §1
# Tov112D = experiment: as above; settings: Gynecologic cancer cell panel viability, ATPlite luminescence, 48 h; series mostly up to 57.5 µM
# Procedure, shortened: as §1
# SKOV3 = experiment: as above; settings: Gynecologic cancer cell panel viability, ATPlite luminescence, 48 h; series mostly up to 57.5 µM
# Procedure, shortened: as §1
smiles,measurement,setting,value
CC1OC(O[C@@H]2[C@H](O)[C@@H](OC3OC(CO)C(O)C(O)C3O)[C@H](OC(=O)[C@]34CCC(C)(C)C[C@H]3C3=CCC5[C@@]6(C)CC[C@H](O[C@@H]7O[C@H](C(=O)O)[C@@H](O)[C@H](O[C@@H]8OC[C@@H](O)[C@H](O)[C@H]8O)[C@H]7O[C@@H]7O[C@H](CO)[C@H](O)[C@H](O)[C@H]7O)[C@@](C)(C=O)C6CC[C@@]5(C)[C@]3(C)C[C@H]4O)O[C@@H]2C)C(O)C(O)C1OC1OCC(O)C(O)C1O (stereo partly specified),outcome,NIH3T3,inactive [at 4.96 µM]
same,"activity change, negative = cytotoxicity",C33A,2.44% [at 6.55 µM]
same,"activity change, negative = cytotoxicity",CAOV3,8.46% [at 6.55 µM]
same,"activity change, negative = cytotoxicity",CASKI,4.43% [at 6.55 µM]
same,"activity change, negative = cytotoxicity",Es-2,-4.12% [at 6.55 µM]
same,"activity change, negative = cytotoxicity",HeLa,23.9% [at 6.55 µM]
same,"activity change, negative = cytotoxicity",Hek293T,0.666% [at 6.55 µM]
same,"activity change, negative = cytotoxicity",JEG-3,2.9% [at 6.55 µM]
same,"activity change, negative = cytotoxicity",OV90,-6.72% [at 6.55 µM]
same,"activity change, negative = cytotoxicity",PA-1,8.3% [at 6.55 µM]
same,"activity change, negative = cytotoxicity",Tov-21-G,-1.56% [at 6.55 µM]
same,"activity change, negative = cytotoxicity",Tov112D,1.65% [at 6.55 µM]
CCOc1ncc(S(=O)(=O)N2CCN(CC)CC2)cc1-c1nc2c(CC)n(CCOC)nc2c(=O)[nH]1,outcome,NIH3T3,inactive
same,Potency,C33A,inactive
same,Potency,CAOV3,inactive
same,outcome,CASKI,inactive
same,Potency,Es-2,inactive
same,Potency,HeLa,inactive
same,Potency,Hek293T,inactive
same,Potency,JEG-3,inactive
same,Potency,OV90,inactive
same,Potency,PA-1,inactive
same,Potency,Tov-21-G,inactive
same,Potency,Tov112D,inactive
C[C@H]1[C@@H](O)[C@H](O)C2[C@]3(C)C([C@@H](O)[C@H]4OC(=O)[C@@H]1[C@@]24C)[C@](C)(O)C=C[C@H]3O[C@@H]1O[C@H](CO)[C@@H](O)[C@H](O)[C@H]1O (stereo partly specified),outcome,NIH3T3,inactive [at 17.4 µM]
same,Potency,C33A,inactive
same,Potency,CAOV3,inactive
same,outcome,CASKI,inactive
same,Potency,Es-2,inactive
same,Potency,HeLa,inactive
same,Potency,Hek293T,inactive
same,Potency,JEG-3,inactive
same,Potency,OV90,inactive
same,Potency,PA-1,inactive
same,Potency,Tov-21-G,inactive
same,Potency,Tov112D,inactive
COC(=O)C1=CO[C@@H](O[C@@H]2O[C@H](CO)[C@@H](O)[C@H](O)[C@H]2O)[C@H]2[C@@H]1C=C[C@]21C=C([C@H](C)OC(=O)/C=C/c2ccc(O[C@@H]3O[C@H](CO)[C@@H](O)[C@H](O)[C@H]3O)cc2)C(=O)O1,outcome,NIH3T3,inactive [at 17.4 µM]
same,Potency,C33A,inactive
same,Potency,CAOV3,inactive
same,outcome,CASKI,inactive
same,Potency,Es-2,inactive
same,Potency,HeLa,inactive
same,Potency,Hek293T,inactive
same,Potency,JEG-3,inactive
same,Potency,OV90,inactive
same,Potency,SKOV3,inactive
same,Potency,Tov-21-G,inactive
same,Potency,Tov112D,inactive
C=C1[C@@H]2CC[C@@]3(C)[C@H](c4ccoc4)OC(=O)C[C@]13O[C@H]1CC(=O)C(C)(C)[C@H](C(O)C(=O)OC)[C@]12C (stereo partly specified),outcome,NIH3T3,inactive [at 17.4 µM]
same,Potency,C33A,inactive
same,Potency,CAOV3,inactive
same,outcome,CASKI,inactive
same,Potency,Es-2,inactive
same,Potency,HeLa,inactive
same,Potency,Hek293T,inactive
same,Potency,JEG-3,inactive
same,Potency,OV90,inactive
same,Potency,SKOV3,inactive
same,Potency,Tov-21-G,inactive
same,Potency,Tov112D,inactive
NC1(c2ccc(NC(=O)c3ccnc(-c4cc(C(=O)O)ccn4)c3)cc2)CC1,outcome,NIH3T3,inactive
same,Potency,C33A,inactive
same,Potency,CAOV3,inactive
same,outcome,CASKI,inactive
same,Potency,Es-2,inactive
same,Potency,HeLa,inactive
same,Potency,Hek293T,inactive
same,Potency,JEG-3,inactive
same,Potency,OV90,inactive
same,Potency,SKOV3,inactive
same,Potency,Tov-21-G,inactive
same,Potency,Tov112D,inactive
COc1cc(/C=C/C(=O)OCC2OC(OC3(CO)OC(CO)C(O)C3O)C(O)C(O)C2O)ccc1O (stereo unspecified),outcome,NIH3T3,inactive [at 17.4 µM]
same,Potency,C33A,inactive
same,Potency,CAOV3,inactive
same,outcome,CASKI,inactive
same,Potency,Es-2,inactive
same,Potency,HeLa,inactive
same,Potency,Hek293T,inactive
same,Potency,JEG-3,inactive
same,Potency,OV90,inactive
same,Potency,PA-1,inactive
same,Potency,Tov-21-G,inactive
same,Potency,Tov112D,inactive
COC(=O)c1cc(OC)cc(OC)c1C(=O)c1c(OC)cc2c(c1O)C1CCC(O)C(C)(O2)O1 (stereo unspecified),outcome,NIH3T3,inactive [at 17.4 µM]
same,Potency,C33A,inactive
same,Potency,CAOV3,inactive
same,outcome,CASKI,inactive
same,Potency,Es-2,inactive
same,Potency,HeLa,inactive
same,Potency,Hek293T,inactive
same,Potency,JEG-3,inactive
same,Potency,OV90,inactive
same,Potency,PA-1,inactive
same,Potency,Tov-21-G,inactive
same,Potency,Tov112D,inactive
C#CCCCn1cc(-c2cccc3c2N[C@@H](C)CC(=O)N3)cn1,outcome,NIH3T3,inactive
same,Potency,C33A,inactive
same,Potency,CAOV3,inactive
same,outcome,CASKI,inactive
same,Potency,Es-2,inactive
same,Potency,HeLa,28.2 µM (active)
same,Potency,Hek293T,inactive
same,Potency,JEG-3,inactive
same,Potency,OV90,inactive
same,Potency,PA-1,inactive
same,Potency,Tov-21-G,inactive
same,Potency,Tov112D,inactive
CC(C)C1NC(=O)CNC(=O)C2CCCN2C(=O)C(Cc2c[nH]c3ccccc23)NC(=O)CNC(=O)C(C(O)c2ccc(O)cc2)NC(=O)CNC1=O (stereo unspecified) (cyclo(G[ξTyr(βOH)]GWPGV); configuration not given here),outcome,NIH3T3,inactive [at 17.4 µM]
same,Potency,C33A,inactive
same,Potency,CAOV3,inactive
same,outcome,CASKI,inactive
same,Potency,Es-2,inactive
same,Potency,HeLa,inactive
same,Potency,Hek293T,inactive
same,Potency,JEG-3,inactive
same,Potency,OV90,inactive
same,Potency,PA-1,inactive
same,Potency,Tov-21-G,inactive
same,Potency,Tov112D,inactive
C/C=C(\C)C(=O)OC[C@H]1O[C@H](O[C@H]2O[C@H](CO)[C@@H](O)[C@H](O)[C@H]2O[C@@H]2O[C@H](CO)[C@@H](O)[C@H](O)[C@H]2O)[C@H](O[C@@H]2O[C@H](CO)[C@@H](O)[C@H](O)[C@H]2O)[C@@H](O)[C@@H]1O,outcome,NIH3T3,inactive [at 17.4 µM]
same,Potency,C33A,inactive
same,Potency,CAOV3,inactive
same,outcome,CASKI,inactive
same,Potency,Es-2,inactive
same,Potency,HeLa,inactive
same,Potency,Hek293T,inactive
same,Potency,JEG-3,inactive
same,Potency,OV90,inactive
same,Potency,PA-1,inactive
same,Potency,Tov-21-G,inactive
same,Potency,Tov112D,inactive
CCN1CCN(C(=O)N[C@@H](C(=O)N[C@@H]2C(=O)N3[C@@H]2SC(C)(C)[C@@H]3C(=O)O)c2ccccc2)C(=O)C1=O,outcome,NIH3T3,inactive
same,Potency,C33A,inactive
same,Potency,CAOV3,inactive
same,outcome,CASKI,inactive
same,Potency,Es-2,inactive
same,Potency,HeLa,inactive
same,Potency,Hek293T,inactive
same,Potency,JEG-3,inactive
same,Potency,OV90,inactive
same,Potency,PA-1,inactive
same,Potency,Tov-21-G,inactive
same,Potency,Tov112D,inactive
C=C1C(O)C(OC(=O)c2ccccc2)C2C(C)(C(=O)O)CCCC2(C)C1CC/C(C)=C\CO (stereo unspecified),outcome,NIH3T3,inactive [at 17.4 µM]
same,Potency,C33A,inactive
same,Potency,CAOV3,inactive
same,outcome,CASKI,inactive
same,Potency,Es-2,inactive
same,Potency,HeLa,inactive
same,Potency,Hek293T,inactive
same,Potency,JEG-3,inactive
same,Potency,OV90,inactive
same,Potency,PA-1,inactive
same,Potency,Tov-21-G,inactive
same,Potency,Tov112D,inactive
